In the library only some 1.1% were active in any assay of this set; here they are far more common.
LDHA block: qHTS assay for inhibitors of human lactate dehydrogenase. purified LDHA, NADH/diaphorase-resazurin fluorescence; stronger effect = lower value. activity change, % (values are at about 110 or 230 µM). actives 0.15% (n = 480,000). AID 1347041, 2019; in the data active = activity change below about -30%; inconclusive = mostly about -25% to -30%;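 also: plate controls were DMSO wells for no effect and wells without enzyme for full effect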
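Remaining NADH was detected by diaphorase (0.133 mg/mL) converting 37 µM resazurin to fluorescent resorufin, read at 0 and 20 minutes. The preceding 5-minute room-temperature reaction used 2 nM LDHA, 0.2 mM sodium pyruvate and 0.06 mM NADH at pH 7.4.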
RGS4 inh: Inhibitors of Regulator of G Protein Signaling (RGS) 4: qHTS | Regulator of G-protein signaling 4 (Homo sapiens), P49798 | Transcreener GDP fluorescence polarization, RGS4-accelerated GTP hydrolysis | Potency, µM (highest dose often 114 µM), for inactives: top-dose activity change, negative = inhibition, actives largely listed as inhibitors | actives 0.039% (n = 390,000) | AID 504845, 2011; also: potency is read from the fitted curve at half-maximal effect; % is scaled to controls: 0 for no effect and ±100 for the full control effect; nearly all actives have a fitted effect of over 75% in size
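MLSMR compounds (23 nl, pin-transferred) preincubated 10 min at room temperature with a 500nM (2x) first reagent, then RGS4 at 900nM (2x) plus Transcreener GDP mix added; fluorescence polarization (620/688 nm) read before and after 90 min at 30 °C.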
PTHR1 agonist: qHTS for PTHR1 Agonists: Primary Screen. Parathyroid hormone/parathyroid hormone-related peptide receptor (Homo sapiens), Q03431. HEK293 GP2 PTHR1 cells, GloSensor cAMP luminescence, 1 h. Potency, µM (doses to about 115 µM), without a hit: at the top dose activation, actives largely listed as activators. actives 0.075% (n = 410,000); also: potency is read from the fitted curve at half-maximal effect; nearly all actives have a fitted effect of over 55% in size
Target sequence (Q03431 whole entry, looked up): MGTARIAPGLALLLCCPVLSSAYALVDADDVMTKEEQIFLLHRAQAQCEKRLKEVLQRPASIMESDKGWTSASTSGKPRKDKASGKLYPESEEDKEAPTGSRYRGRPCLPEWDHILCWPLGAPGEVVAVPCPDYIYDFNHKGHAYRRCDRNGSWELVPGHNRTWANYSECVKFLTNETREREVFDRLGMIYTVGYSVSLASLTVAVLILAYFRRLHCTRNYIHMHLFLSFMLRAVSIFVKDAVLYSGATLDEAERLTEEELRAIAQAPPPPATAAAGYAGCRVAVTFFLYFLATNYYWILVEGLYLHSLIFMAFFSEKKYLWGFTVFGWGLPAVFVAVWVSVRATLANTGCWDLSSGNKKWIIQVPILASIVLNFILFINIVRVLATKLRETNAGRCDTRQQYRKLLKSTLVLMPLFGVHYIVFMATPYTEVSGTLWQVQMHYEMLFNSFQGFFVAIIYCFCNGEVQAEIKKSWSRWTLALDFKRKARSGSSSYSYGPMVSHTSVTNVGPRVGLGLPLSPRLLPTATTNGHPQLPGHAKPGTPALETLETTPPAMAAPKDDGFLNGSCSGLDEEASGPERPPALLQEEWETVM
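HEK-293-derived GP2 cells expressing PTHR1 and a GloSensor cAMP reporter, 3,000/well, plated overnight, given luciferin plus IBMX (each 0.5 mM as added) for 1 h at 37 °C, then compound for 1 h at 37 °C. Luminescence was read after 15 min at room temperature.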
BRCA1 expr up: qHTS Assay to Identify Small Molecule Activators of BRCA1 Expression; Potency, µM (titrated, usually from 46.1 µM), for inactives: at the top dose activation, hits mostly activators; MCF7-BRCA1-FFLuc reporter, luminescence, 48 h; response scale: scaled: vehicle 0%, 10 µM genistein 100%; actives 1.1% (n = 380,000); also: potency is read from the fitted curve at half-maximal effect; nearly all actives have a fitted effect of over 80% in size
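Quantitative HTS in MCF7 cells stably reporting BRCA1 expression via firefly luciferase. Compound treatment lasts 48 h at 37 °C in phenol-red free MEM. Activation is expressed relative to genistein at 10 microM and DMSO.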
p53 reactivation: qHTS assay for re-activators of p53 using a Luc reporter; Potency, µM (highest dose often 92.2 µM), for the others: at the top dose activity change, positive = activation, actives largely listed as activators; H1299 p53-A138V BP100-luciferase reporter, luminescence, 24 h; actives 0.063% (n = 320,000); also: potency is read from the fitted curve at half-maximal effect; % of control where 0% means no effect; nearly all actives have a fitted effect of over 45% in size
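p53-null H1299 cells stably carrying temperature-sensitive p53-A138V and a BP100-luciferase reporter were pinned with compounds (4-point, 1:5 series) and held 24 hrs at 37 deg C. Luminescence was read 10 min after detection reagent.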
* hit, by the source's call; i = inactive; u = inconclusive; x = not tested or not shown; [ ] = another dose, or the depositor's remark. Unless noted, calls follow the shape of the dose curve; as a rule, active = well fitted curve in the direction sought with a large enough effect; inconclusive = small, poorly fitted or top-dose-only effect, or another doubt; inactive = no such curve, though single readings can be large; an effect the other way counts as inactive or inconclusive.

SMILES	LDHA block	RGS4 inh	PTHR1 agonist	BRCA1 expr up	p53 reactivation
O=C(NCCc1ccccc1)Nc1ccc2c(c1)OCO2	0.1	12.6%	-32.3%	u	2.5%
CCn1c2ccccc2c2c3ncc4cccn4c3ccc21	16.7	-18.9%	-16.7%	21.4%	28.2µM*
CCOC(=O)CSc1nc2c(c(=O)n(C)c(=O)n2C)n1Cc1ccc(C)cc1	-5.3	x	x	x	x
O=c1c2ccccc2cnn1-c1ccc(Cl)cc1	-2.9	-33.6%	-17.8%	29.3%	25.1µM*
CCc1ccc(C(=O)/C=C/c2ccc(O)cc2)cc1	5.6	x	x	x	x
CCCN1C(=O)c2ccccc2NC1c1ccc(OC)c(COc2ccc([N+](=O)[O-])c(C)c2)c1 (configuration not stated)	-58.9*	8.2%	x	0.0%	x
CCOC(=O)N1CCN(C(=O)CSCc2ccc(Cl)cc2)CC1	-1.6	-17.1%	-42.9%[57.5 µM]	42.2%	5.9%
O=c1c2ccccc2oc2ccc(Oc3ccccc3)cc12	4.5	0.7%	i	3.55µM*	18.5%
c1ccc(CSc2ccc(-c3cccs3)nn2)nc1	3.3	-8.0%	-13.3%	7.94µM*	24.1%
CCOc1ccc2oc(=O)cc(CN3CCOCC3)c2c1	-8.0	-4.3%	i	0.2%	-2.9%
C[C@@H]1CN([C@@H](C)CO)C(=O)c2cc(Br)cnc2O[C@@H]1CN(C)C(=O)CN(C)C	1.1	x	-14.5%	2.8%	x
Fc1ccc(NC(=S)NCCCc2ccccc2)cc1	0.3	x	x	x	x
Cc1ccc(C)c(NC(=O)CCl)c1	-2.4	x	x	x	x
COc1ccc2c(CN(C)Cc3ccccc3)cc(=O)oc2c1	-4.0	x	-41.9%	5.01µM*	x
Cc1ccc(N(C(=O)Cn2nnc(-c3ccc(F)cc3)n2)C(C(=O)NC(C)(C)C)c2ccncc2)cc1 (configuration not stated)	-3.1	6.4%	44.7µM*	-22.4%	19.2%
N/C(=N\OC(=O)c1ccco1)c1ccccc1	-0.3	5.8%	-28.6%	5.62µM*	u
O=C(Nc1cccc(-c2ccc(N3CCOCC3)nn2)c1)c1ccccc1Cl	-2.1	-22.7%	-24.3%	2.51µM*	9.7%
CCN1CCN(C(=O)c2cc3ccc(OC)cc3[nH]2)CC1	-0.2	-9.9%	i	11.2µM*	u
CC12C3C=CC(C3)C1([Si](C)(C)C)C2C(=O)O (configuration not stated)	2.2	x	x	x	x
O=C(c1ccc([N+](=O)[O-])cc1)n1nc(-c2ccccc2)nc1NCc1ccccc1	-6.2	-26.0%	i	68.9%	u
Cc1cccnc1NC(=O)C1CC(=O)N(Cc2ccc(F)cc2)C1 (configuration not stated)	6.3	x	x	x	x
Cc1[nH]n(-c2cccc(Cl)c2)c(=O)c1C=NCc1ccco1	-5.3	3.7%[56.9 µM]	-38.2%	11.2µM*	0.6%
COc1cccc(C2C3=C(CC(C)(C)CC3=O)Nc3ccccc3N2C(=O)C(F)(F)F)c1OC (configuration not stated)	4.4	x	x	x	x
O=C1NC(=O)/C(=C/c2ccc(-c3ccc(F)cc3O)o2)S1	x	21.2µM*	x	x	x
CCCC(C(=O)Nc1nc2ccc(F)cc2s1)c1ccccc1 (configuration not stated)	11.8	x	x	x	x
SMILES	LDHA block	RGS4 inh	PTHR1 agonist	BRCA1 expr up	p53 reactivation
COc1cccc(NC(=O)c2cccc(C(=O)Nc3cccc(OC)c3)c2)c1	-8.2	3.1%	i	-2.7%	x
COc1ccc(C(CC(=O)Nc2nccs2)C(C)C)cc1 (configuration not stated)	2.4	-0.7%	i	-11.8%	-1.9%
NC(=S)NNc1ccccc1	-7.3	x	x	x	x
NS(=O)(=O)c1ccc(N=NN2CCCCC2)cc1	-7.7	6.6%	i	10µM*	17.9%
Nc1nc(Cl)nc2c1ncn2[C@@H]1O[C@H](COP(=O)(O)OP(=O)(O)OP(=O)(O)O)[C@@H](O)[C@H]1O	x	0.532µM*	x	x	x
COc1ccc(/C=N/Nc2ccccn2)c(OC)c1OC	-0.4	-9.9%	-8.5%	11.2µM*	0.0%
N#Cc1cn2ncnc2nc1N	-30.6*	x	x	x	x
COC(=O)c1ccc(CN)o1	0.1	x	x	x	x
